Structures are written as SMILES. ± gives the standard deviation.

Common to all, as to details: modulator concentration 10 µM
Experiment [1] relates to RAW-Dual (murine macrophage reporter line). Briefly: NF-kB reporter (SEAP) activity fold change vs agonist alone; higher = enhanced NF-kB activity. The method in brief: (§1)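 RAW-Dual murine macrophage reporter cells were seeded at 50 000 per well in 384-well plates and pre-incubated 1 hour at 37 °C with compound pin-transferred to 10 μM final. After 1 hour, a PRR agonist was added and cells incubated overnight. Supernatant NF-κB (SEAP, QUANTI-Blue, 620 nm absorbance) and IRF (Lucia luciferase, QUANTI-Luc, luminescence) signals were divided by the mean agonist-only control on the same plate to give fold change. Two replicate plates were averaged, with errors by propagation.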

Experiment [2] shares this test system. Briefly: IRF reporter (Lucia luciferase) activity fold change vs agonist alone; higher = enhanced IRF activity. The gist of the method: as §1
For experiment [3] the test system is unchanged. Briefly: viability score (confluency relative to resting cells, overnight) (fraction); higher = more viable, active = viable (0.7 or more). The method in brief: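 Two confluency masks, generated with IncuCyte software over all imaged wells, were applied to IncuCyte images of RAW-Dual macrophages. The cells, in 384-well plates, had been exposed overnight to 10 μM final compound. The viability score is confluency as a fraction of resting cells, and a compound met the cutoff only with both masks above 70% of resting cells.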

Setting [4] is: agonist: CpG ODN 1826 0.5 ug/mL.

For the molecule `COC(=O)C1=CN(CC2CCCO2)C=C(C(=O)OC)C1c1ccccc1OC` (stereo unspecified), the figures for the NF-kB reporter in experiment [1] (setting [4]), in experiment [1] (agonist: LPS 0.1 ug/mL) and in experiment [1] (agonist: MPLA […]) were 0.826 ± 0.066, 0.849 ± 0.059 and 1.3 ± 0.37, respectively. The IRF reporter turned out to be 0.996 ± 0.059 in experiment [2] (agonist: 3'3'-cGAMP 10 ug/mL), 1.34 ± 0.094 in experiment [2] (agonist: LPS 0.1 ug/mL) and 1.41 ± 0.16 in experiment [2] (agonist: MPLA […]). Also, the viability score in experiment [3] was 1.02 (active).
In the case of `CC(C)(C)C(O)/C=C/c1ccc2c(c1)OCO2` (stereo unspecified), the results for the NF-kB reporter in experiment [1] (setting [4]), in experiment [1] (agonist: LPS 0.1 ug/mL) and in experiment [1] (agonist: MPLA […]) were 1.19 ± 0.066, 1.26 ± 0.11 and 1.03 ± 0.055, respectively. Further, the IRF reporter amounted to 0.45 ± 0.029 in experiment [2] (agonist: 3'3'-cGAMP 10 ug/mL), 0.877 ± 0.16 in experiment [2] (agonist: LPS 0.1 ug/mL) and 1.01 ± 0.17 in experiment [2] (agonist: MPLA […]). Further, the viability score in experiment [3] is 0.819 (active).
As for `C#CCN[C@@H]1CCc2ccccc21.CS(=O)(=O)O`, the values for the NF-kB reporter in experiment [1] (setting [4]), in experiment [1] (agonist: LPS 0.1 ug/mL) and in experiment [1] (agonist: MPLA […]) were 0.992 ± 0.1, 1.03 ± 0.12 and 1.03 ± 0.031, respectively. Besides, the figures for the IRF reporter in experiment [2] (agonist: 3'3'-cGAMP 10 ug/mL), in experiment [2] (agonist: LPS 0.1 ug/mL) and in experiment [2] (agonist: MPLA […]) were 0.933 ± 0.087, 0.913 ± 0.03 and 0.849 ± 0.1, respectively. In experiment [3], the viability score was 0.996 (active).
On to `CCOC(=O)CN1CCOCCOCCN(CC(=O)OCC)CCOCCOCC1`, for which the NF-kB reporter stood at 0.937 ± 0.078 in experiment [1] (setting [4]), 0.971 ± 0.061 in experiment [1] (agonist: LPS 0.1 ug/mL) and 0.957 ± 0.067 in experiment [1] (agonist: MPLA […]). The IRF reporter in experiment [2] (agonist: 3'3'-cGAMP 10 ug/mL) worked out at 0.974 ± 0.052; in experiment [2] (agonist: LPS 0.1 ug/mL), 1.23 ± 0.088; in experiment [2] (agonist: MPLA […]), 1.02 ± 0.1. Moreover, the viability score in experiment [3] is 1.01 (active).
As for `N#Cc1c(N=Cc2ccc(Cl)cc2)sc2c1CCCC2`, the NF-kB reporter in experiment [1] (setting [4]) was 0.912 ± 0.16; in experiment [1] (agonist: LPS 0.1 ug/mL), 1.01 ± 0.21; in experiment [1] (agonist: MPLA […]) it was 0.89 ± 0.068. Besides, the results for the IRF reporter in experiment [2] (agonist: 3'3'-cGAMP 10 ug/mL), in experiment [2] (agonist: LPS 0.1 ug/mL) and in experiment [2] (agonist: MPLA […]) were 0.915 ± 0.031, 1.17 ± 0.21 and 1.21 ± 0.12, respectively. In experiment [3], the viability score is 1 (active).
Turning to `CCN1CCN(Cc2c(O)ccc3c2OC(=Cc2ccc(C)cc2)C3=O)CC1`, the values for the NF-kB reporter in experiment [1] (setting [4]), in experiment [1] (agonist: LPS 0.1 ug/mL) and in experiment [1] (agonist: MPLA […]) were 1.05 ± 0.078, 1.03 ± 0.14 and 1.2 ± 0.028, respectively. Also, the figures for the IRF reporter in experiment [2] (agonist: 3'3'-cGAMP 10 ug/mL), in experiment [2] (agonist: LPS 0.1 ug/mL) and in experiment [2] (agonist: MPLA […]) were 0.945 ± 0.058, 0.967 ± 0.12 and 1.06 ± 0.13, respectively. Further, the viability score in experiment [3] was 0.995 (active).
`Cc1c(Cl)cccc1NC(=O)C(Cl)=Cc1ccccc1`: the NF-kB reporter in experiment [1] (setting [4]) came to 0.757 ± 0.082; in experiment [1] (agonist: LPS 0.1 ug/mL) it was 0.929 ± 0.11; in experiment [1] (agonist: MPLA […]), 1.07 ± 0.095. Further, the IRF reporter in experiment [2] (agonist: 3'3'-cGAMP 10 ug/mL) was 0.799 ± 0.04; in experiment [2] (agonist: LPS 0.1 ug/mL), 1.13 ± 0.068; in experiment [2] (agonist: MPLA […]) it was 1.25 ± 0.11. For the same molecule, in experiment [3], the viability score was 1.01 (active).
For the molecule `CCOc1ccc2nc(NC(=O)c3ccc(Br)cc3F)sc2c1`, the NF-kB reporter is 1.15 ± 0.095 in experiment [1] (setting [4]), 1.1 ± 0.098 in experiment [1] (agonist: LPS 0.1 ug/mL) and 1 ± 0.041 in experiment [1] (agonist: MPLA […]). For the same molecule, the figures for the IRF reporter in experiment [2] (agonist: 3'3'-cGAMP 10 ug/mL), in experiment [2] (agonist: LPS 0.1 ug/mL) and in experiment [2] (agonist: MPLA […]) were 0.873 ± 0.071, 1.05 ± 0.067 and 0.946 ± 0.15, respectively. In addition, the viability score in experiment [3] was 0.994 (active).
With `COC(=O)C1=C(C)N(C)C(C)=C(C(=O)OC)C1c1ccc(-c2ccccc2)cc1`, the results for the NF-kB reporter in experiment [1] (setting [4]), in experiment [1] (agonist: LPS 0.1 ug/mL) and in experiment [1] (agonist: MPLA […]) were 0.873 ± 0.069, 0.943 ± 0.057 and 0.939 ± 0.06, respectively. Moreover, the figures for the IRF reporter in experiment [2] (agonist: 3'3'-cGAMP 10 ug/mL), in experiment [2] (agonist: LPS 0.1 ug/mL) and in experiment [2] (agonist: MPLA […]) were 0.989 ± 0.03, 1.06 ± 0.16 and 0.905 ± 0.19, respectively. In addition, the viability score in experiment [3] was 1 (active).
Regarding `OCC(S)CS` (stereo unspecified), the NF-kB reporter in experiment [1] (setting [4]) was determined as 0.949 ± 0.072; in experiment [1] (agonist: LPS 0.1 ug/mL) it was 0.909 ± 0.059; in experiment [1] (agonist: MPLA […]), 0.988 ± 0.023. In addition, the IRF reporter in experiment [2] (agonist: 3'3'-cGAMP 10 ug/mL) is 0.336 ± 0.034; in experiment [2] (agonist: LPS 0.1 ug/mL), 0.84 ± 0.07; in experiment [2] (agonist: MPLA […]), 0.912 ± 0.081. Further, the viability score in experiment [3] was 0.994 (active).
For the molecule `O=C(NC(=S)c1c(-c2ccccc2)cc2ccccn12)c1ccccc1`, the NF-kB reporter stood at 0.746 ± 0.058 in experiment [1] (setting [4]), 0.786 ± 0.038 in experiment [1] (agonist: LPS 0.1 ug/mL) and 0.883 ± 0.078 in experiment [1] (agonist: MPLA […]). The results for the IRF reporter in experiment [2] (agonist: 3'3'-cGAMP 10 ug/mL), in experiment [2] (agonist: LPS 0.1 ug/mL) and in experiment [2] (agonist: MPLA […]) were 0.516 ± 0.03, 1.18 ± 0.086 and 1.36 ± 0.18, respectively. In addition, the viability score in experiment [3] was 1.01 (active).
As to `COC(=O)N[C@H](C(=O)N1CCC[C@H]1c1ncc(-c2ccc(-c3ccc(-c4cnc([C@@H]5CCCN5C(=O)[C@@H](NC(=O)OC)C(C)C)[nH]4)cc3)cc2)[nH]1)C(C)C`, the values for the NF-kB reporter in experiment [1] (setting [4]), in experiment [1] (agonist: LPS 0.1 ug/mL) and in experiment [1] (agonist: MPLA […]) were 0.724 ± 0.098, 1.17 ± 0.46 and 1.22 ± 0.074, respectively. For the same molecule, the IRF reporter was 0.757 ± 0.12 in experiment [2] (agonist: 3'3'-cGAMP 10 ug/mL), 1.52 ± 0.3 in experiment [2] (agonist: LPS 0.1 ug/mL) and 4.38 ± 1.3 in experiment [2] (agonist: MPLA […]). The viability score in experiment [3] is 0.987 (active).
Turning to `COc1ccc(CCNC(=O)NCc2nnc3n2CCC(C(F)(F)F)C3)cc1` (stereo unspecified), the NF-kB reporter came to 0.951 ± 0.067 in experiment [1] (setting [4]), 1.02 ± 0.088 in experiment [1] (agonist: LPS 0.1 ug/mL) and 0.947 ± 0.072 in experiment [1] (agonist: MPLA […]). For the same molecule, the IRF reporter amounted to 1.05 ± 0.072 in experiment [2] (agonist: 3'3'-cGAMP 10 ug/mL), 1.17 ± 0.07 in experiment [2] (agonist: LPS 0.1 ug/mL) and 1.12 ± 0.23 in experiment [2] (agonist: MPLA […]). The viability score in experiment [3] was 1.01 (active).

Values taken from the supplement of paper PMC10646978.
